PfHsp90 yeast 2 = growth inhibition of PfHsp90-expressing yeast, primary screen, antimalarial PfHsp90 inhibitor project, S. cerevisiae, BacTiter-Glo luminescence, single point, set 2; AID 504621, 2011; BacTiter-Glo ATP, 48 h; yeast lacking PDR1 and PDR3 efflux regulators; 310,000 compounds, 0.32% hits; inhibition, % at 9.4 µM;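 active means every replicate shows inhibition above about 80%, whatever the replicate mean, limit read from the data; inconclusive means mean inhibition reaches the set limit but some replicate falls short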
tim23-1 inh = growth inhibitors of tim23-1 mutant yeast, primary screen, luminescence, uHTS | AID 463212, 2010 | inhibition, % at 20 µM | S. cerevisiae tim23-1 growth, BacTiter-Glo luminescence, 24 h | 330,000 compounds, 1.3% hits;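 active means growth inhibition of the mutant yeast at or above 50%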;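 further: temperature-sensitive mutant grown at 25 °C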
NALP1 yeast inh = NALP1 inflammasome inhibitors in reconstituted yeast, colorimetric, S. cerevisiae, triplicate retest; S. cerevisiae NALP1/ASC/caspase-1 growth, X-gal OD620, 72 h; inhibition, % at 10 µM; 280,000 compounds, 0.61% hits; AID 2071, 2009; in the data active means inhibition mostly above about 24%, no sharp cut-off; inactive means mostly below about 32%
SKKanGAS inh = S. pyogenes SKKanGAS growth inhibitors in kanamycin, primary screen, streptokinase expression inhibitor project, SKKanGAS strain, BacTiter-Glo luminescence; 6 h; inhibition, % at 7.5 µM; 300,000 compounds, 1.3% hits;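 active means mean replicate score, as percent of positive control median, at least 50; inconclusive means mean below 50 but one replicate at or above 50; inactive means mean and every replicate below 50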;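 further: strain carries kanamycin resistance gene driven by streptokinase promoter and grows in 40 µg/ml kanamycin; loss of luminescence reflects streptokinase promoter inhibition or plain growth inhibition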
TIM10 inh = growth inhibitors of isogenic TIM10 control yeast, primary screen, counter-screen for tim10-1 yeast inhibitor project, luminescence, uHTS. S. cerevisiae TIM10 strain growth, BacTiter-Glo luminescence, 24 h. inhibition, % at 10 µM. 330,000 compounds, 1.4% hits;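 active means inhibition of 40% or more at the single tested concentration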;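 further: wild-type TIM10 isogenic control strain grown at permissive 25 °C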
tim10-1 inh = growth inhibitors of tim10-1 mutant yeast, primary screen, luminescence, uHTS; inhibition, % at 20 µM; 330,000 compounds, 2.2% hits; S. cerevisiae tim10-1 ts strain growth, BacTiter-Glo, 24 h; AID 463190, 2010;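 active means inhibition of at least 40%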;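 further: mutant grown at 25 °C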
tim10-1 conf = growth inhibitors of tim10-1 mutant yeast, confirmation, single concentration, luminescence, S. cerevisiae; S. cerevisiae tim10-1 ts strain growth, BacTiter-Glo, 24 h; shares compounds with tim10-1 inh; 7,400 compounds, 56% hits; inhibition, % at 20 µM; AID 463213, 2010;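 active means inhibition of yeast growth at or above a set limit in either of two repeat tests at 20 µM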;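 further: tim10-1 mutant grown at permissive 25 °C to find synthetic lethal compounds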
TIM10 conf = growth inhibitors of wild-type TIM10 yeast, confirmation, counter-screen for tim10-1 synthetic lethality project, single concentration, luminescence, S. cerevisiae. inhibition, % at 10 µM. 4,600 compounds, 63% hits. S. cerevisiae tim10 strain growth, BacTiter-Glo luminescence, 24 h. shares compounds with TIM10 inh. AID 463215, 2010;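 active means inhibition of yeast growth at or above a set limit in either of two replicates at 10 µM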; further: this counterscreen used the strain with wild-type TIM10
tim23-1 confirm = tim23-1 mutant yeast growth inhibitors, confirmation, luminescence, single concentration | shares compounds with tim23-1 inh | S. cerevisiae tim23-1 growth, BacTiter-Glo luminescence, 24 h | inhibition, % at 20 µM | 4,400 compounds, 83% hits | AID 463218, 2010;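 active means inhibition above about 39% in either of two replicate wells at 20 µM, limit read from the data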;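 further: temperature-sensitive tim23-1 mutant grown at 25 °C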
Hits are given with their value; n = inactive; u = inconclusive; x = no result given. Only some compounds are listed: those with a hit (about 4.8% of all), similar ones and a draw of the others.

SMILES | PfHsp90 yeast 2 | tim23-1 inh | NALP1 yeast inh | SKKanGAS inh | TIM10 inh | tim10-1 inh | tim10-1 conf | tim23-1 confirm | others
Cc1ccc(C2CN(C)C3(C(=O)Nc4ccccc43)C23COc2ccccc2C3=O)cc1 (stereo unspecified) | n | 53 | n | n | n | 45 | 37 | 47
COC(=O)COc1ccsc1C(=O)OC | n | n | n | n | n | n | x | x
COc1cc(C(=O)Oc2c(CN3CCOCC3)cc(Cl)c3cccnc23)cc(OC)c1OC | n | n | n | n | n | n | x | x
FC(F)(F)c1ccccc1NC(=S)N1CCCCCC1 | n | n | n | x | n | n | x | x
CC(C)Cn1c(SCC(=O)N2CCN(S(=O)(=O)c3ccccc3)CC2)nc2ccccc21 | n | n | n | n | n | n | x | x
CC(C)(C)C(=O)O/N=C(\N)Cc1ccc(-c2csnn2)cc1 | n | 51.4 | n | n | 47.4 | 75.0 | 82.2 | n | TIM10 conf=52.2
S=C(NCc1ccc2[nH]c3c(c2c1)CCCC3)Nc1ccccc1 | n | 53 | n | n | 48 | 46 | 43 | 59 | TIM10 conf=51
CCn1ccnc1CN(C)C(=O)C1CCC(=O)N(Cc2cccc(F)c2)C1 (stereo unspecified) | n | n | n | n | n | n | x | x
COc1cc(/C=C2\SC(=S)N(NS(=O)(=O)c3ccc(C)cc3)C2=O)cc(OC)c1OC | n | n | n | n | n | n | x | x
CCC(C)(C(=O)NC1CCCC1)N(C(=O)c1cnccn1)c1ccccc1 (stereo unspecified) | n | n | n | n | n | n | x | x
CC(C)c1ccc(NC(=O)/C(C#N)=C/c2ccncc2)cc1 | n | 77.7 | n | n | n | 54.4 | n | 55.1
Cc1cc(C)n(C(C)CC(=O)Nc2ccc3c(c2)OCO3)n1 (stereo unspecified) | n | n | n | n | n | n | x | x
O=C1c2ccccc2NC(c2ccc(-c3ccc(Br)cc3)o2)N1O (stereo unspecified) | 124.9 | 62.0 | n | n | 44.1 | 46.2 | n | 64.8 | TIM10 conf=51.9
Cc1ccc(S(=O)(=O)Nc2cc(Cl)c(O)c3ncccc23)cc1 | 104 | 73 | n | 79 | 45 | 62 | n | 82 | TIM10 conf=49
CCCCN1C(=O)C(=Nc2cccc3cnccc23)c2ccccc21 | n | 71 | n | n | 42 | 45 | 46 | 67 | TIM10 conf=35
CN(C)CC1CCC/C(=C\c2ccc(OC(=O)c3ccc(Cl)cc3)cc2)C1=O (stereo unspecified) | n | x | x | x | x | x | x | x
COC1(C)CC2C(CC1OC(=O)c1cc([N+](=O)[O-])cc([N+](=O)[O-])c1)C2(C)C (stereo unspecified) | n | 65 | n | n | 63 | 60 | 61 | 68 | TIM10 conf=62
COC(=O)N/N=C/c1ccc([N+](=O)[O-])s1 | n | 82.7 | n | n | n | 42.1 | 33.5 | 88.5
Cc1ccccc1NS(=O)(=O)c1ccc2c(c1)n(C)c(=O)n2C | n | n | n | n | n | n | x | x
COc1cc(OC)cc(C(=O)O/N=C(\N)c2cccc(C)c2)c1 | n | 86 | 43 | n | 79 | 53 | 40 | 83 | TIM10 conf=85
Oc1ccc2ccccc2c1CNc1ccc(Br)cn1 | n | 61 | n | n | n | 46 | 63 | 68
S=C(NCc1ccco1)Nc1ccc(Cl)cc1 | n | n | n | n | n | n | x | x
Cc1cc(N=NC(=O)c2ccccc2O)c2ccccc2c1O | n | n | n | x | n | n | x | x
CCC1CCCCN1S(=O)(=O)c1ccc(NC(=O)c2cccs2)cc1 (stereo unspecified) | n | 72 | n | n | 64 | 72 | 65 | 78 | TIM10 conf=68
Cc1ccc(C)c2c1c1ccccc1n2C | n | n | n | n | n | n | x | x
SMILES | PfHsp90 yeast 2 | tim23-1 inh | NALP1 yeast inh | SKKanGAS inh | TIM10 inh | tim10-1 inh | tim10-1 conf | tim23-1 confirm | others
O=Nc1c2nc3ccccc3n(O)c-2c2ccccc12 | x | n | n | n | 75.3 | 83.8 | 83.0 | x | TIM10 conf=71.3
O=C1Nc2ccc(Cl)cc2/C1=C/C1CC=CCC1 (stereo unspecified) | n | 64 | n | n | 59 | 78 | 87 | 65 | TIM10 conf=n
Cn1ncc(Cl)c1C(=O)N1CCN(c2ccc(Cl)c(Cl)c2)CC1 | n | 50 | n | n | n | 41 | n | 42
Cc1cc(C(=O)NNC(=O)c2ccccc2[N+](=O)[O-])c(C)o1 | x | n | x | x | n | n | x | x
CCOC(=O)N=Nc1c2ccccc2c2nc3no[nH]c3nc12 | 108 | 55 | n | n | 86 | 76 | 81 | 81 | TIM10 conf=96
O=C1C(=O)N(Cc2cccnc2)C(c2cccc(F)c2)/C1=C(/O)c1ccc2c(c1)OCO2 (stereo unspecified) | n | n | n | n | n | n | x | x
O=C(O)c1ccccc1N=Nc1ccc(O)cc1 | n | n | x | n | n | n | x | x
CC(=NNC(=O)c1ccncc1)c1cccc(Br)c1 | n | x | x | x | x | x | x | x
N/C(=N\OC(=O)CCc1ccccc1)c1ccc(Br)cc1 | n | 64.5 | n | n | 60.5 | 46.7 | 55.8 | 46.1 | TIM10 conf=55.1
Cc1cccc(/C(N)=N/OC(=O)c2cccc3ccccc23)c1 | x | 82 | n | n | 87 | 64 | 54 | 47 | TIM10 conf=85
NS(=O)(=O)c1ccc(CCNC(c2ccccc2)c2ccccc2)cc1 | n | n | n | n | n | n | x | x
Cc1nn(-c2ccccc2)c(Cl)c1/C=C(\C#N)C(=O)NC(C)C | n | 73 | n | n | 53 | 56 | 72 | 60 | TIM10 conf=56
COc1cc(C(=O)O[C@H]2CC(C)=CC[C@@]3(C)CC[C@@](O)(C(C)C)[C@H]23)ccc1O | n | 54.3 | n | n | n | 50.2 | 39.5 | 57.3
COc1cc(OC)cc(C(=O)NNC(=O)C2CCCC2)c1 | n | n | n | n | n | n | x | x
O=C(NC(=S)Nc1cc(Cl)ccc1N1CCOCC1)c1ccccc1[N+](=O)[O-] | n | 56 | n | n | 45 | 51 | 50 | 55 | TIM10 conf=47

Screening data from PubChem BioAssay.
